Data as given in the supplement of paper PMC4723716.
Whole data set: some 3,600 compounds, median “viability index relative to DMSO control” near 0.81, cut for the lowest 2% near 0.13. The sample as a whole holds a higher share of the lowest values than the screen did.

system: Plasmodium falciparum NF54 stage V gametocytes; assay: viability index relative to DMSO control (fraction); higher = less gametocyte killing; conditions: 1.25 µM, incubation time: 72 h
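Further: Saponin-lysis sexual stage assay in serum-free medium: MitoTracker Red CMXRos staining plus saponin, high-content imaging, particle count per well divided by plate mean of DMSO wells.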

| Compound | viability index |
| --- | --- |
| CN(C)CCCNc1cc(-c2ccccc2)nc2ccccc12 | 0.913 |
| O=C(Nc1ccc2oc(-c3ccc(I)cc3)nc2c1)c1ccc([N+](=O)[O-])o1 | 0.0302 |
| Cc1[nH]c2ccccc2c1C=Cc1cc[n+](C)cc1 | 1.08 |
| CCOC(=O)C1CCCN(C(=O)c2c(C)oc3c2C(=O)c2ccccc2C3=O)C1 (stereo not given) | 0.726 |
| Cc1cc(N2CCC(C)CC2)nc(-n2nc(C)cc2C)n1 | 0 |
| O=C(CN1CCN(C(=O)c2ccccc2)CC1)Nc1ccc(-c2nc3cc(NC(=O)CN4CCN(C(=O)c5ccccc5)CC4)ccc3o2)cc1 | 0.951 |
| CC(=NNC(N)=S)C(C)=NNC(N)=S | 0.27 |
| O=C(CC1OC(=O)c2ccccc21)c1ccc(Cl)cc1 (stereo not given) | 0.496 |
| O=C(Nc1ccc2oc(-c3ccccc3F)nc2c1)c1ccc([N+](=O)[O-])o1 | 0.128 |
| O=[N+]([O-])c1ccc2nc(NC3CCCCC3)c(NC3CCCCC3)nc2c1 | 0.86 |
| CCCCOc1ccc(N(C(C)=O)C2=C(N3CCCCC3)C(=O)c3ccccc3C2=O)cc1 | 0.301 |
| O=C(Nc1ccc(-c2nc3cc(NC(=O)C(c4ccccc4)c4ccccc4)ccc3[nH]2)cc1)C(c1ccccc1)c1ccccc1 | 0.908 |
| CCOC(=O)c1cnc2c(OC)cccc2c1Nc1ccc(C(C)=O)cc1 | 1.27 |
| Cc1c2ccccc2cc(Cc2ccccc2)[n+]1C | 0.76 |
| CC(=O)N(C1=C(N2CCCCC2)C(=O)c2ccccc2C1=O)c1cccc(F)c1 | 0.833 |
| Oc1cccc(Nc2nc(NCc3ccco3)c3ccccc3n2)c1 | 0.595 |
| CCc1ccc2c(c1)C1(NN=C(c3ccc(C)cc3)S1)C(=O)N2 (stereo not given) | 0.127 |
| CCC(=O)N(C1=C(NC)C(=O)c2ccccc2C1=O)C(C)C | 0.601 |
| CC(=O)N(C1=C(N(C)C)C(=O)c2ccccc2C1=O)c1ccc(Cl)c(Cl)c1 | 0.257 |
| CCCC(=O)N1CCN(c2nc(Cc3ccccc3)c3c(c2C#N)CC(C)(C)OC3)CC1 | 0.568 |
| Cc1ccc(Nc2nc(-c3ccccn3)cs2)cc1 | 0.127 |
| COc1ccc(-c2nc(NC(=O)CS(=O)(=O)c3ccccc3)sc2C)cc1 | 1.02 |
| Cc1cc(C)n(-c2ncc(-c3ccc([N+](=O)[O-])cc3)cn2)n1 | 1.02 |
| Oc1ccc2ccccc2c1CNc1nc2ccccc2[nH]1 | 0.865 |
| COC1=C(Nc2cccc(C(F)(F)F)c2)C(=O)c2ccccc2C1=O | 0.606 |
| COc1ccc2sc(Nc3nc(-c4ccccn4)cs3)nc2c1 | 0.876 |
| Cn1c(=O)c(Cl)c2c3c(c(Cl)ccc31)C(=O)c1ccccc1-2 | 0.0761 |
| CN(C)CCCNc1c2ccccc2nc2ccccc12 | 0.0224 |

| Compound | viability index |
| --- | --- |
| O=[N+]([O-])c1ccc(S(=O)(=O)N2CCN(C(=S)NCc3ccccc3)CC2)cc1 | 0.163 |
| O=C(Nc1ccc(-c2nc3ccccc3[nH]2)cc1)c1ccc(-c2ccc(Cl)cc2)o1 | 0.725 |
| O=S(=O)(NCCNc1ncnc2scc(-c3ccccc3)c12)c1ccc(Cl)c(Cl)c1 | 0.554 |
| CCCCCc1ccc(OCCCC[n+]2cccc(C)c2C)c(CCCCC)c1 | 0.521 |
| CC1CC(N(C(=O)c2ccc(Cl)cc2Cl)c2ccccc2)c2ccccc2N1C(=O)c1ccc(Cl)cc1 (stereo not given) | 0.723 |
| O=C1C=C(Nc2cccc(C(F)(F)F)c2)C(=O)c2ccccc21 | 0.0673 |
| CC1(C)Cc2c(sc(NC(=O)CCl)c2C#N)CO1 | 0.556 |
| CC1CCN(C(=O)C(C)N(c2ccccc2)S(C)(=O)=O)CC1 (stereo not given) | 0.917 |
| N#CC(=Cc1ccc(Sc2ccccc2)o1)c1nc2ccccc2[nH]1 | 0.776 |
| CC(C)NCC(O)Cn1c2ccc(Cl)cc2c2cc(Cl)ccc21 (stereo not given) | 0.419 |
| NC(=S)NN=Cc1cc([N+](=O)[O-])ccc1O | 0.176 |
| O=C(c1ccc([N+](=O)[O-])cc1)c1ccc(Cl)c(Cl)c1 | 0.574 |
| O=[N+]([O-])c1cccc(Cl)c1N1CCN(S(=O)(=O)Cc2ccccc2)CC1 | 1 |
| CC1CCN(c2nncc3ccccc23)CC1 | 0.777 |
| CC(=O)N(C1=C(N2CCCC2)C(=O)c2ccccc2C1=O)c1cccc(F)c1 | 1 |
| Cc1ccc(N2C(N)=NC(N)=NC2(C)C)cc1 | 0.985 |
| CN1CCC(CCNCc2ccc(OCC(O)CN(C)Cc3ccccc3)cc2)CC1 (stereo not given) | 0.856 |
| CC(=O)N(C1=C(N(C)C)C(=O)c2ccccc2C1=O)c1cc(C)cc(C)c1 | 0.0811 |
| Cc1oc2c(c1C(=O)N1CCC(C)CC1)C(=O)c1ccccc1C2=O | 0.587 |
| CCN1CCN(c2cc(C)c3cc(NC(=O)c4cncc(Br)c4)ccc3n2)CC1 | 0.801 |
| Cc1c(Cl)cccc1NC(=O)CCC(=O)NNC(=O)c1ccccc1 | 0.9 |
| O=[N+]([O-])c1ccc(N2CCN(C(=S)Nc3ccccc3)CC2)cc1 | 0.967 |
| Cc1c(Cl)cccc1NCC(=O)NN=C1CCCC1 | 0.779 |
| CC(=O)N(C1=C(N(C)C)C(=O)c2ccccc2C1=O)c1ccc(F)cc1 | 0.0453 |
| Cc1cccc(-c2nc3cc(NC(=S)NC(=O)c4ccc(Cl)cc4)ccc3o2)c1 | 0.808 |
| Cc1oc2c(c1C(=O)NCc1cccnc1)C(=O)c1ccccc1C2=O | 0.231 |
| COc1ccccc1/C=C/CN1CCN(c2ccccn2)CC1 | 1.15 |
